Source: PubChem BioAssay (NCI)
Where “and” joins values, the source holds several entries; their conditions need not be identical. Equal entries are not always repeated. About 83,000 compounds went through this panel and 20% of them were active in at least one assay; those are over-represented in the sample as a whole.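 A percent growth of 40 corresponds to 60% growth inhibition; 0 means no net growth; -100 means all cells died. Active threshold: below 10.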 Calls of active or inactive are those of the source.

Assays:
Experiment in all cases: NCI-60 one-dose screen, 48 h (100 = growth as untreated, 0 = no growth, -100 = all killed)
Settings in all cases: 10 µM unless noted
SR leukemia = tested on: SR leukemia
RPMI-8226 leukemia = tested on: RPMI-8226 leukemia
OVCAR-8 ovarian = tested on: OVCAR-8 ovarian
OVCAR-5 ovarian = tested on: OVCAR-5 ovarian
OVCAR-4 ovarian = tested on: OVCAR-4 ovarian
SK-OV-3 ovarian = tested on: SK-OV-3 ovarian
IGROV1 ovarian = tested on: IGROV1 ovarian
OVCAR-3 ovarian = tested on: OVCAR-3 ovarian
HS 578T breast = tested on: HS 578T breast
NCI/ADR-RES ovarian = tested on: NCI/ADR-RES ovarian
T-47D breast = tested on: T-47D breast
BT-549 breast = tested on: BT-549 breast
MDA-MB-435 melanoma = tested on: MDA-MB-435 melanoma
SW-620 colon = tested on: SW-620 colon
MCF7 breast = tested on: MCF7 breast
HCT-116 colon = tested on: HCT-116 colon
HCC-2998 colon = tested on: HCC-2998 colon
KM12 colon = tested on: KM12 colon

Measured: growth

Nc1nc(N)c2c(n1)NC(c1ccc(Cl)cc1)CC(c1cccc(Nc3ccncc3)c1)=N2 (centres undefined)
active: SR leukemia 8.66%
inactive: RPMI-8226 leukemia 55.9% | OVCAR-8 ovarian 39% | OVCAR-5 ovarian 90.4% | OVCAR-4 ovarian 73.8% | SK-OV-3 ovarian 84.2% | IGROV1 ovarian 41.6% | OVCAR-3 ovarian 82.3% | HS 578T breast 77.9% | NCI/ADR-RES ovarian 100% | T-47D breast 77.6% | BT-549 breast 110% | MDA-MB-435 melanoma 42.7% | SW-620 colon 30% | MCF7 breast 49.4% | HCT-116 colon 21.9% | HCC-2998 colon 72.1% | KM12 colon 63.7%

c1ccc(Cc2cccc[n+]2C(c2ccccc2)c2ccccc2)cc1
active: T-47D breast 3.66%
inactive: SR leukemia 32.4% | RPMI-8226 leukemia 12.3% | OVCAR-8 ovarian 57.2% | OVCAR-5 ovarian 71.5% | OVCAR-4 ovarian 28.2% | SK-OV-3 ovarian 52.1% | IGROV1 ovarian 62.3% | OVCAR-3 ovarian 44.6% | HS 578T breast 90.6% | NCI/ADR-RES ovarian 104% | BT-549 breast 29.8% | MDA-MB-435 melanoma 40% | SW-620 colon 81.2% | MCF7 breast 34.6% | HCT-116 colon 49.2% | HCC-2998 colon 40.7% | KM12 colon 42.4%

Nc1ccccc1SC(CC(=O)c1ccccc1)c1ccc([N+](=O)[O-])cc1 (centres undefined)
13.4% (inactive) and 2.29% (active): SR leukemia
inactive: OVCAR-8 ovarian 95.5% and 95.8% | OVCAR-5 ovarian 118% and 114% | OVCAR-4 ovarian 93.8% and 87.8% | SK-OV-3 ovarian 108% and 95% | IGROV1 ovarian 117% and 76.1% | OVCAR-3 ovarian 105% and 63.8% | HS 578T breast 103% and 105% | NCI/ADR-RES ovarian 98.2% and 91.9% | T-47D breast 93.5% and 78.4% | BT-549 breast 83.6% and 86.4% | MDA-MB-435 melanoma 101% and 87.2% | SW-620 colon 51.9% and 45.8% | MCF7 breast 33% and 21.6% | HCC-2998 colon 101% | KM12 colon 79.1% and 31.5%
active: RPMI-8226 leukemia -1.33% and -0.234% | HCT-116 colon -87.1% and -80.5%

COc1ccc2c(c1)CC[C@@H]1[C@@H]2CC[C@]2(C)C3C(=CCC4C(=O)N(c5ccccc5)C(=O)C43)C[C@@H]12 (some centres undefined)
inactive: SR leukemia 99.1% | RPMI-8226 leukemia 61.2% | OVCAR-8 ovarian 86.2% | OVCAR-5 ovarian 75.7% | OVCAR-4 ovarian 78.8% | SK-OV-3 ovarian 103% | IGROV1 ovarian 113% | OVCAR-3 ovarian 87.3% | HS 578T breast 97.6% | NCI/ADR-RES ovarian 85.8% | T-47D breast 99.6% | BT-549 breast 110% | MDA-MB-435 melanoma 86.4% | SW-620 colon 90.6% | MCF7 breast 111% | HCT-116 colon 66.9% | HCC-2998 colon 93.6% | KM12 colon 93.6%

C=CCOc1ccc(/C=C2\SC(=S)N(CCc3ccc(O)cc3)C2=O)cc1
inactive: SR leukemia 38.6% | RPMI-8226 leukemia 76.8% | OVCAR-8 ovarian 97.5% | OVCAR-5 ovarian 110% | OVCAR-4 ovarian 86.5% | SK-OV-3 ovarian 115% | IGROV1 ovarian 59.4% | OVCAR-3 ovarian 100% | HS 578T breast 95% | NCI/ADR-RES ovarian 98.9% | T-47D breast 82.8% | BT-549 breast 93.6% | MDA-MB-435 melanoma 77.5% | SW-620 colon 88.9% | MCF7 breast 86.5% | HCT-116 colon 99.6% | HCC-2998 colon 114% | KM12 colon 91.5%

N#Cc1ccccc1OCC(=O)Nc1nc2c(s1)COc1ccccc1-2
inactive: RPMI-8226 leukemia 96.8% | OVCAR-8 ovarian 106% | OVCAR-5 ovarian 85.4% | OVCAR-4 ovarian 99.1% | SK-OV-3 ovarian 94.7% | OVCAR-3 ovarian 110% | HS 578T breast 99.7% | NCI/ADR-RES ovarian 104% | T-47D breast 86.2% | BT-549 breast 122% | MDA-MB-435 melanoma 104% | SW-620 colon 103% | MCF7 breast 91.4% | HCT-116 colon 102% | HCC-2998 colon 103% | KM12 colon 105%
active: SR leukemia -19.5% | IGROV1 ovarian -3.12%

COc1cc(NS(=O)(=O)C(C)C)cc(-c2cc(-c3ccc(N4CCNCC4)cc3)cnc2N)c1
inactive: SR leukemia 54.1% | RPMI-8226 leukemia 80% | OVCAR-8 ovarian 96.6% | OVCAR-5 ovarian 73.2% | OVCAR-4 ovarian 95.9% | SK-OV-3 ovarian 96.9% | IGROV1 ovarian 36.9% | OVCAR-3 ovarian 90.8% | HS 578T breast 65.4% | NCI/ADR-RES ovarian 111% | T-47D breast 81.9% | BT-549 breast 78.4% | MDA-MB-435 melanoma 92.5% | SW-620 colon 82% | MCF7 breast 81.2% | HCT-116 colon 14.2% | HCC-2998 colon 80.5% | KM12 colon 48.3%

CCOC(=O)C(=CCC(C)C)C(=O)OCC
inactive: SR leukemia 119% | RPMI-8226 leukemia 99% | OVCAR-8 ovarian 109% | OVCAR-5 ovarian 95.8% | OVCAR-4 ovarian 95.2% | SK-OV-3 ovarian 98.5% | IGROV1 ovarian 104% | OVCAR-3 ovarian 99.5% | HS 578T breast 98.6% | NCI/ADR-RES ovarian 93.8% | T-47D breast 88.2% | BT-549 breast 93.1% | MDA-MB-435 melanoma 99.7% | SW-620 colon 105% | MCF7 breast 99.5% | HCT-116 colon 98.9% | HCC-2998 colon 92.4% | KM12 colon 110%
